# Sm TGR block = inhibitors of Schistosoma mansoni thioredoxin glutathione reductase | actives 3% (n = 360,000) | AID 485364 | Potency, µM (highest dose often 114 µM), most hits filed as inhibitors | purified TGR, DTNB reduction, TNB absorbance 405 nm | Q962Y6; also: nearly all actives have a fitted effect of over 60% in size
#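 First, TGR (20 nM dispensed) and NADPH were mixed with compound. Second, a 15 min room-temperature incubation followed. Third, further NADPH and then DTNB were added to start the reaction. Finally, TNB absorbance was monitored kinetically.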
# Pf growth 48h = inhibits P. falciparum growth in the first generation, 48 h | actives 5.9% (n = 310,000) | P. falciparum luciferase growth in erythrocytes, 48 h | AID 504832 | Potency, µM (top dose mostly 28.7 µM), usual class: inhibitors
#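 Firefly luciferase activity from engineered P. falciparum reports growth; inhibitors lower the luminescent signal. Cultures contained 2% hematocrit erythrocytes at 0.1% final parasitemia.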
# Giardia FBPA inh = blocks Giardia fructose-bisphosphate aldolase activity; actives 0.71% (n = 290,000); purified Giardia FBPA; AID 2451; Potency, µM (series often up to 59.6 µM), hits mostly inhibitors; also: nearly all actives have a fitted effect of over 55% in size
# Target sequence (A8B2U2 whole entry, looked up): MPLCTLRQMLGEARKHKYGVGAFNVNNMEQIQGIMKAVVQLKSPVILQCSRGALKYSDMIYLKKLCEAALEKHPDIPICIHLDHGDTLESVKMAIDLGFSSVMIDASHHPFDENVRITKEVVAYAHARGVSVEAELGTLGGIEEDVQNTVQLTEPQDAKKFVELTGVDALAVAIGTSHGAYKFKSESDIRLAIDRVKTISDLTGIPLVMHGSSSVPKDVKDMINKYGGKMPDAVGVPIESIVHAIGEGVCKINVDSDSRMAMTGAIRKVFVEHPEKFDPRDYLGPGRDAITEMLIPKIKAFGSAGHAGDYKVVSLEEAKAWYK
#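 Giardia FBPA (40 nM reagent) was preincubated 10 min at RT with compound (up to 57.5 uM final), then substrate plus GAPDH/TPI/NAD/arsenate coupling system with diaphorase/resazurin was added; resorufin fluorescence (525/598 nm) was read after 20 min.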
# HCMV antiviral = blocks human cytomegalovirus replication. HFF cells, HCMV-luciferase reporter, 72 h; stronger effect = lower value. activity change, negative = inhibition, % at 57.5 µM. actives 4.5% (n = 410,000). AID 1259415; in the data active = activity change below about -60%; inconclusive = no clear call, values can overlap the other calls; inactive = above about -39%
#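 HFF cells seeded 16 h at 37C, treated with compounds, infected with luciferase-reporter HCMV at MOI 1 PFU/cell; luciferase read at 72 h post infection, normalized to buffer-only and Salinomycin controls.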
# Pf growth 96h = P. falciparum growth inhibition at 96 hours | actives 6.9% (n = 320,000) | P. falciparum luciferase reporter growth, 96 h | Potency, µM (titrated, usually from 28.7 µM), hits mostly inhibitors
#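 Two parasite generations (96 h, 37 C, 5% CO2) of compound exposure in infected erythrocytes (0.05% parasitemia, 2% hematocrit). Luciferase-reporter P. falciparum; decreased luminescence indicates inhibited growth, aimed at apicoplast-acting delayed death.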
# Hits are given with their value; i = inactive; ? = inconclusive; nt = not tested or not shown; [ ] = another dose, or the depositor's remark. In the library only some 14% were active in any assay of this set; here they are far more common. Unless noted, calls follow the shape of the dose curve; as a rule, active = well fitted curve in the direction sought with a large enough effect; inconclusive = small, poorly fitted or top-dose-only effect, or another doubt; inactive = no such curve, though single readings can be large; an effect the other way counts as inactive or inconclusive.
SMILES,Sm TGR block,Pf growth 48h,Giardia FBPA inh,HCMV antiviral,Pf growth 96h
CCOc1ccc(-c2nnc3sc(-c4ccccc4OC)nn23)cc1,nt,nt,nt,i,nt
COc1ccc(C(=O)NC(=S)NNC(=O)c2cnccn2)cc1,i,2.62µM,?,-84.9,?
CCCCN(C(=O)CSc1nc2ccccc2s1)c1c(N)n(CCCC)c(=O)[nH]c1=O,nt,nt,nt,i,nt
COc1ccc2c(c1)OCC1=C2CCC2(C)C(=O)CC=C12 (stereo unspecified),20µM,?,?,nt,i
Cc1onc(-c2ccccc2)c1C(=O)N/N=C/c1cc(Br)c(Br)o1,i,?,i,i,13.1µM
O=C(NCc1ccccc1)C1CCCN1S(=O)(=O)c1cccc2cccnc12 (stereo unspecified),i,i,i,i,4.7µM
COc1ccc(CC(=O)Nc2sc3c(c2C(=O)Nc2c(C)cccc2C)CCCCC3)cc1,i,nt,nt,-70,nt
O=C1CCCc2cc3c(cc21)CC1(C3)Cc2cc3c(cc2C1)C(=O)CCC3,i,5.2µM,i,-81,?
O=C(N/N=C\c1ccc([N+](=O)[O-])s1)c1cncc(Br)c1,i,8.3µM,i,-100,3.3µM
COc1ccc(Oc2ccc(S(=O)(=O)N3CCCCC3)cc2S(=O)(=O)N2CCCCC2)cc1,i,10µM,i,i,?
COc1ccc(OC)c(C(=O)/C=C/c2ccccc2C(F)(F)F)c1,i,?,i,-104,?
O=C(NCc1nnc(SCC(=O)N2CCCC2)o1)c1c(F)cccc1F,i,i,i,i,i
O=C(Oc1ccnc2cc(Cl)ccc12)N1CCCCCC1,i[11.4 µM],nt,i,-101,?
CC(=O)c1ccc(NC(=O)CSc2nnc(-c3ccco3)c(-c3ccco3)n2)cc1,2.82µM,i,?,i,i
O=C1OC(c2ccc(F)cc2)=C/C1=C\c1ccc([N+](=O)[O-])o1,3.98µM,i,i,nt,i
Cc1cc[n+](C2=C([O-])c3ccccc3C(=O)/C2=N\S(=O)(=O)c2cccs2)cc1C,i,2.6µM,?,i,3.3µM
Cc1ccnc(Nc2nc(-c3ccccc3)cs2)c1,?,i,i,i,i
COC(=O)c1ccc(C23CC4(C2)[C@H](CN(Cc2ccc(-c5ccccc5)cc2)[C@@H]4c2ccccc2)C3c2ccc(Cl)nc2)cc1 (stereo partly specified),?,12µM,i,i,?
O=C(Nc1ccccc1)c1ccc2nc(-c3ccco3)c(-c3ccco3)nc2c1,3.16µM,?,?,i,nt
CS(=O)(=O)N1N=C(c2ccco2)CC1c1ccccc1Cl (stereo unspecified),40µM,i,i,i,i
O=C(CN1CCCCC1)N1CCCc2ccccc21,i,nt,i,i,i
O=C1CC(c2ccccc2F)c2c(c3ccccc3[nH]c2=O)O1 (stereo unspecified),i,i,i,i,i
O=C(OCc1ccco1)c1ccc2c(c1)N(Cc1ccc([N+](=O)[O-])cc1)C(=O)c1ccccc1S2,i,nt,nt,i,nt
CC(=O)Nc1cccc(Nc2cc3c(cn2)cc(-c2cnn(C)c2)n3Cc2ccccc2)c1,nt,nt,nt,i,nt
NCC1O[C@@H](OC2C(N)C[C@H](N)[C@@H](O[C@H]3OC(CO)C(O)C(N)C3O)C2O)C(O)C(O)C1O (stereo partly specified),nt,nt,i,nt,nt
SMILES,Sm TGR block,Pf growth 48h,Giardia FBPA inh,HCMV antiviral,Pf growth 96h
Cc1nc(C)c(C(=O)N2CCCC(C(=O)c3cc(F)ccc3F)C2)s1 (stereo unspecified),i,i,i,i,5.9µM
Fc1ccc2[nH]c3c(N4CCN(C5CCCCC5)CC4)ncnc3c2c1,i,2.33µM,i,nt,i
CC1CCC[C@H](O)CCCCCc2cc(O)cc(O)c2C(=O)O1 (stereo partly specified),i,?,i,?,?
COc1cccc(-n2nnc3c(=O)n(CC(=O)NC4CCCC4)cnc32)c1,i,i,i,i,0.329µM
CCCC(=O)NC(c1ccc(Cl)cc1Cl)c1ccc2cccnc2c1O (stereo unspecified),i,?,?,-105.0,i
O=C(COC(=O)/C=C/c1ccco1)Nc1ncc(Cl)cc1Cl,44.7µM,i,i,i,i
CCOc1ccccc1NC(=O)C(OC(=O)c1ccc(NC(=O)CC#N)cc1)c1ccccc1 (stereo unspecified),i,5.22µM,nt,i,2.33µM
COCCCNc1nc(N)c([N+](=O)[O-])c(NCC2CCCO2)n1 (stereo unspecified),i,?,i,i,?
CC(=O)c1cccc(-n2c(=O)c3c4c(sc3n(CC(=O)c3ccc(Cl)cc3)c2=O)CN(C(C)=O)CC4)c1,i,nt,nt,i,nt
CCOC(=O)N1CCC(N2C(=O)c3ccccc3C2Nc2cc(C)cc(C)c2)CC1 (stereo unspecified),i,?,i,i,?
CC(C)COCc1ccc(O)c2ncccc12,16µM,?,?,?,i
COc1ccccc1N1CCN(C2CCCCC2NS(=O)(=O)c2ccccc2)CC1 (stereo unspecified),i,?,i,i,i
Brc1ccc(C2=CSC3=NCCN23)cc1,i,?,i,i,i
Cc1c(CNCC(C)c2ccccc2)c(C(=O)O)c(C)n1Cc1ccccc1 (stereo unspecified),i,i,i,i,i
Cc1ccc(CNC(=O)CCC2CCCN(Cc3ccc4cccc(F)c4n3)C2)o1 (stereo unspecified),39.8µM,i,i,i,?
CC(C)C[C@@H](CNCC(=O)[C@H](Cc1ccccc1)NC(=O)c1[nH]cnc1C(=O)N[C@H](CN)CC(C)C)NC(=O)c1nc[nH]c1C(=O)N[C@@H](CC(=O)O)C(=O)O,nt,nt,nt,i,nt
Cc1cc(C(=O)C(C)OC(=O)c2ccc(NC(=O)CC#N)cc2)c(C)n1-c1ccccc1 (stereo unspecified),i,13.1µM,nt,-63.1,8.28µM
Cc1ccc([C@H]2C(C(=O)O)=CC[C@@H](c3ccc4c(c3)OCO4)N2S(=O)(=O)c2ccc(C)cc2)cc1,nt,nt,nt,i,nt
CCOC(=O)/C(C#N)=C1/C=Cc2ccccc2N1CC,i,i,i,i,nt
CCN1CCc2c(OCC(=O)Nc3cccc(C)c3)cccc2C1=O,i,i,i,i,?
c1ccc(-n2ccnc2)cc1,i,i,i,i,i
Cc1ccc(C(=O)Nc2ccc(S(=O)(=O)NC3=NCCCCC3)cc2)cc1S(=O)(=O)N1CCOCC1,i,2.3µM,nt,i,13µM
CC1(C)CC[C@]2(C(=O)O[C@@H]3O[C@H](CO)[C@@H](O)[C@H](O)[C@H]3O)CC[C@]3(C)C(=CCC4[C@@]5(C)CC[C@H](O[C@@H]6O[C@H](C(=O)O)[C@@H](O[C@H]7OC[C@@H](O)[C@@H](O)[C@@H]7O)[C@H](O)[C@H]6O)C(C)(C)C5CC[C@]43C)[C@@H]2C1 (stereo partly specified),nt,nt,nt,i,nt
COc1ccc(CN2C(=O)c3ccccc3C2C(=O)NCCc2ccccc2)c(OC)c1 (stereo unspecified),i,?,i,i,8.3µM
Cc1ccc(-c2nsc3c(N4CCC(C(N)=O)CC4)ncnc23)cc1,i,i,i,i,?
CCCCN1C(=O)NC(=O)C2(Cc3c(nc4c(C)cccn4c3=O)N3CCc4ccccc4C32)C1=O (stereo unspecified),?,9.28µM,i,i,i
Cc1cccc(C(=O)Nc2nc(-c3nnn(-c4cc(F)ccc4F)c3C)ns2)c1,i,nt,nt,i,nt
COC(=O)c1ccc2nc(-c3ccc(Cl)cc3)c(Cc3cccc(Cl)c3)n2c1,nt,nt,nt,i,nt
